# Screening results as filed in PubChem.
# Hits are enriched below; roughly 3.5% of the tested compounds scored in any of these assays.
# LEDGF integ inh = blocks HIV-1 LEDGF/p75-dependent DNA integration | inhibition, % at 3.7 µM | AID 743269 | TR-FRET IN-LEDGF/p75 DNA integration, Eu/Cy5 | actives 0.64% (n = 370,000);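 active means inhibition above the screen-wide mean plus 3 SD, cut at about 13% in these data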;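 further: signal is the Cy5 over europium emission ratio at 671 and 618 nm; 0% = plate median of compound wells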
# MBD2 inh = inhibitors of human MBD2 binding to methylated oligonucleotide; Q9UBB5; TR-FRET; inhibition, % at 4.4 µM; actives 0.31% (n = 370,000); AID 686964; in the data active means inhibition above about 13%
# UHRF1 MBD2 ctr = UHRF1 methyl-DNA binding inhibition | actives 0.75% (n = 370,000) | inhibition, % at 4.4 µM | Q96T88 | UHRF1 binding to methylated oligo, TR-FRET; in the data active means inhibition above about 21%;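 further: UHRF1 SRA domain binding a hemimethylated CpG hairpin DNA probe; 0% = median of test compound wells and 100% = reference inhibitor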
# DNMT1 inh = DNMT1 (human) enzyme inhibition. P26358. DNMT1 molecular beacon, Hinp1I cleavage, fluorescence. inhibition (reported as % activation of signal), % at 10 µM. actives 0.83% (n = 360,000); in the data active means inhibition above about 50%
# Target sequence (P26358 504-1616 limits assumed): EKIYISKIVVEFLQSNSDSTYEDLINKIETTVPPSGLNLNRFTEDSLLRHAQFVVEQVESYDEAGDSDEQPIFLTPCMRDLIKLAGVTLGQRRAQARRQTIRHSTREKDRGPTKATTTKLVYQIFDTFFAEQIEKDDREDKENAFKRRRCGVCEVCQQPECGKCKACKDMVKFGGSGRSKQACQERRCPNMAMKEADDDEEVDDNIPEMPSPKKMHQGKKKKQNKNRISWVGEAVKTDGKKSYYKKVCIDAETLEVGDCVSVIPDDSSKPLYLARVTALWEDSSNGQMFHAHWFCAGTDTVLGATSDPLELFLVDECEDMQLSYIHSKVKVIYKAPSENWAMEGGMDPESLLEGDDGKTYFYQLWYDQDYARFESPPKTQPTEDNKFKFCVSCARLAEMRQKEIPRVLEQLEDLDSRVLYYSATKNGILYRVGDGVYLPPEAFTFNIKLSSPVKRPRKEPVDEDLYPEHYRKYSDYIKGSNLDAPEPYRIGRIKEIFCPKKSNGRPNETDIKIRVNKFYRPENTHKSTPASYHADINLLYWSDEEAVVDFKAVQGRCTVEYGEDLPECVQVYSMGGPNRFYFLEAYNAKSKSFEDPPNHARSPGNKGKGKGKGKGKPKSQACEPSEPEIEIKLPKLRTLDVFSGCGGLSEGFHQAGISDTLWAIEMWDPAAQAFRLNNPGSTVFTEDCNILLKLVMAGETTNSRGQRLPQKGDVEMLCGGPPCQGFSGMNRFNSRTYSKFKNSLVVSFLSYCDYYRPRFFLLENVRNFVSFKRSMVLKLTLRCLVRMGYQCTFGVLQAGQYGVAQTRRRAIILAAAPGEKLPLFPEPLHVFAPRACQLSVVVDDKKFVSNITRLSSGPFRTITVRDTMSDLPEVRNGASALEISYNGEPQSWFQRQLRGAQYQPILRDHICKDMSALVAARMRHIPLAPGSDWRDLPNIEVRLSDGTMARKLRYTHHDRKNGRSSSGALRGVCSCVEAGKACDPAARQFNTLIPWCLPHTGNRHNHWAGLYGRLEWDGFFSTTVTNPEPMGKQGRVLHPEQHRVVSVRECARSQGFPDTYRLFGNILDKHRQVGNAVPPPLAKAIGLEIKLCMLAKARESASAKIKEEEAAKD
# PG9 Ab binder = binds the HIV-1 gp120 antibody PG9; inhibition, % at 6.7 µM; actives 0.43% (n = 360,000); TR-FRET gp120-PG9 antibody binding; in the data active means inhibition above about 8.5%
# rCAG binder = binds r(CAG) RNA repeats. r(CAG) RNA repeat, TO-PRO-1 dye displacement fluorescence. actives 1.3% (n = 370,000). inhibition, % at 3 µM;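 active means inhibition above the plate cutoff, the mean of all test compounds on that plate plus 3 SD, cut at about 35% in these data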;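 further: 0% = DMSO alone and 100% = 100 µM mitoxantrone as full dye displacement; higher means more dye released from RNA so lower well fluorescence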
# PG9 bind confirm = confirmation of small molecules binding HIV-1 gp120 antibody PG9; shares compounds with PG9 Ab binder; TR-FRET PG9 antibody binding, biochemical; inhibition, % at 6.7 µM; actives 90% (n = 1,500); in the data active means inhibition above about 9%
# PGV04 counter = binds control antibody PGV04 in PG9 binder counter-screen. shares compounds with PG9 Ab binder. TR-FRET PGV04 antibody-gp120 binding, biochemical. inhibition, % at 6.7 µM. actives 95% (n = 1,500). AID 651604; in the data active means inhibition above about 9.5%
# PG9 binder DR = PG9 antibody binding, dose response; 95 tested, under 10 active; TR-FRET PG9 antibody-gp120 binding inhibition; shares compounds with PG9 Ab binder; IC50, µM; in the data active means IC50 below about 10 µM
# PGV04 binding DR = counter-screen for PG9 binders: binding to control antibody PGV04; shares compounds with PG9 Ab binder; TR-FRET binding to control antibody PGV04; IC50, µM; actives 20% (n = 95)
# PG126 DR counter = counter-screen for PG9 binders: binding to control antibody PG126; shares compounds with PG9 Ab binder; TR-FRET binding to antibody PG126, counterscreen; IC50, µM; actives 20% (n = 95); AID 651939
# * marks the source's active call; other numbers are inactive results; i = inactive; / = no result given. Unless noted, no stated cut-off is given here; in the data, active means IC50 below about 9 µM; inactive means the rest.
SMILES,LEDGF integ inh,MBD2 inh,UHRF1 MBD2 ctr,DNMT1 inh,PG9 Ab binder,rCAG binder,PG9 bind confirm,PGV04 counter,others
COC(=O)c1cc(NC(=O)c2ccc(-c3ccccc3)cc2)ccc1Cl,-4,7,7,-4,10*,1,13*,22*,
Cc1csc2c(SCC(=O)NNS(=O)(=O)c3cccc(C(F)(F)F)c3)ncnc12,-1,-5,-62,4,0,5,/,/,
N#Cc1ccc(OCc2c(-c3ccccc3)nnn2CC(=O)O)cc1,-2,-1,-2,4,1,3,/,/,
C=CCN1C(=O)/C(=C2/Sc3ccc(OC)cc3N2C)SC1=Nc1cccc(O)c1,1,0,0,-11,11*,10,41*,59*,
Cc1cc(NC(=O)CCc2ccccc2)c([N+](=O)[O-])cc1C,-3,4,0,-5,1,-1,/,/,
CCc1nnc(NS(=O)(=O)c2ccc(NC(=S)Nc3ccc(F)cc3)cc2)s1,-1,3,-1,1,-1,14,/,/,
COc1ccc(S(=O)(=O)N2CCOC2CNC(=O)C(=O)NCc2ccco2)cc1C (stereo unspecified),0,0,0,0,1,6,/,/,
C=CCN1C[C@@H](COCc2ccccc2)Oc2cc(F)ccc2S1(=O)=O,1,-5,3,/,/,-1,/,/,
COc1ccccc1CNC(=O)C1(C)Oc2cccnc2NC1=O (stereo unspecified),5,2,-1,2,-1,-1,/,/,
O=C(Nc1ccc2nc3n(c(=O)c2c1)CCCCC3)c1cc([N+](=O)[O-])ccc1F,1,0,3,16,0,4,/,/,
Cc1sc2ncnc(N3CCC(C(=O)Nc4nnc(CC(C)C)s4)CC3)c2c1C,-1,1,0,-2,14*,-1,42*,54*,
COc1ccc(C(=O)NC(=S)Nc2ccc(N3CCCC3)cc2)cc1,4,-1,-2,-5,-3,0,/,/,
COc1cccc2cc(C(=O)C3=C(O)C(=O)N(CCN4CCOCC4)C3c3cccc(Cl)c3)oc12 (stereo unspecified),-4,-1,0,1,18*,23,27*,38*,
COC(=O)[C@H](C(C)C)N1Cc2nnn(Cc3ccc(C)cc3)c2-c2ccccc2S1(=O)=O,-2,1,-1,/,/,2,/,/,
CCCCOc1ccc(C(=O)Nc2ccc3c(c2)C(=O)NC3=O)cc1,-3,-2,-1,34,21*,4,6,11*,
O=C(NC1CCCC1)N[C@@H]1C=C[C@@H](CC(=O)N2CCOCC2)O[C@@H]1CO,-2,0,0,/,0,0,/,/,
CC1C(=O)N2CCCc3cc(NC(=O)COc4ccc(Cl)cc4)cc1c32 (stereo unspecified),-1,0,-1,-3,-1,0,/,/,
O=C(CCCn1c(=O)[nH]c2ccc(Br)cc2c1=O)NCc1ccc(Cl)cc1,-3,8,0,2,16*,5,18*,32*,
CC(=O)c1sc(NC(=O)C(C)C)nc1C,0,-1,6,4,48*,3,46*,64*,
COc1ccc(Nc2nc3cc(C)ccc3cc2C#N)cc1,0,4,2,-7,11*,10,10*,15*,
CCc1c(C)nc2cc(-c3cccc(Br)c3)[nH]n2c1=O,-2,-4,-1,2,4,3,/,/,
Cc1ccc2[nH]c3c(=S)nc[nH]c3c2c1,-1,-10,-11,-2,72*,3,44*,21*,PG9 binder DR=>67;PGV04 binding DR=i;PG126 DR counter=i
COc1cccc(CNC(=O)C2CCN(c3nnc(N4CCCC4=O)s3)CC2)c1,-5,0,2,2,0,2,/,/,
Cc1ccc(S(=O)(=O)NCC(=O)N(CC(=O)NCc2ccco2)Cc2ccccc2)cc1,-3,4,2,-1,2,1,/,/,
CCOC(=O)c1sc2nc(C)nc(NCCc3ccc(S(N)(=O)=O)cc3)c2c1C,1,-5,-1,-2,18*,1,27*,47*,
SMILES,LEDGF integ inh,MBD2 inh,UHRF1 MBD2 ctr,DNMT1 inh,PG9 Ab binder,rCAG binder,PG9 bind confirm,PGV04 counter,others
O=c1[nH]c2ccc(Cl)cc2c(O)c1Cc1ccccc1,2,-7,-2,0,9.0*,1,11*,14*,
COc1ccc(O)c(/C=C(\C#N)C(=O)Nc2cccnc2)c1,1,2,-10,-8,24*,0,13*,16*,
COc1cc(C(=O)Nc2ccc(Nc3ccccc3)cc2)cc(OC)c1OC,0,0,1,-7,-3,1,/,/,
CCOC(=O)CNC(=O)CSc1nc(C(C)C)nc2c1cnn2-c1ccccc1,-1,3,-1,7,8.6*,2,10*,15*,
Cn1cc(Cl)c(-c2n[nH]c(=S)n2-c2ccccc2)n1,-2,-2,2,2,16*,0,15*,17*,
CCCCc1nnc(NC(=O)c2ccc3[nH]c(=O)c(=O)[nH]c3c2)s1,3,-4,-2,2,-1,17,/,/,
CC(=O)Nc1ccc(S(=O)(=O)Nc2nc3ccccc3nc2Cl)cc1,-3,0,-1,-1,17*,5,25*,32*,
O=C1Nc2ccc(Br)cc2/C1=C/C(=O)c1ccccc1,0,-8,-1,-3,0,15,/,/,
